In the supplement of paper PMC3334620:
In all, about 33,000 sequences were measured (“E-score (-0.5 to 0.5)”: median about -8e-05, highest 2% from about 0.23 on). Only a selection was taken, and the highest values are over-represented in it overall.

These sequences were tested against T1, Nrg2 (UniProt P38082) (assay: PBM E-score (8-mer binding enrichment) (E-score (-0.5 to 0.5)); higher = stronger / more preferred TF binding). Settings: protein concentration: 100 nM; construct: GST-full length.
T1 sequence: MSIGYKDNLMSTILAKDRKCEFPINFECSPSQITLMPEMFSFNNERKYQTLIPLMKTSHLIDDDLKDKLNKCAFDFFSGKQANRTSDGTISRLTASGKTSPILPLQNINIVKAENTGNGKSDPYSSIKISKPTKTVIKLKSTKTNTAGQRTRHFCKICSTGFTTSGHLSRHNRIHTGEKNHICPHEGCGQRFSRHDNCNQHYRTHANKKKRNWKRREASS
Method: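 Universal 'all 10-mer' protein binding microarrays (Agilent AMADID 015681) probed with GST-tagged S. cerevisiae TFs (full-length or DBD) made by in vitro transcription/translation (PURExpress), about 100-200 nM. Bound TF was detected with fluorescent anti-GST. Each ungapped 8-mer (which stands for itself and its reverse complement) is scored by the PBM enrichment score (E-score), a modified Wilcoxon-Mann-Whitney statistic from -0.5 to +0.5, computed with the Universal PBM Analysis Suite. Scale: above 0.35 generally sequence-specific binding.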

Row | Sequence | PBM E-score
1 | CTCGATAA | 0.041
2 | TGGTGAAA | -0.0676
3 | TGTTATAA | 0.163
4 | ATTTCTCC | 0.0443
5 | GCCTGACC | -0.0177
6 | ACGCGATA | 0.0412
7 | ATATAAAT | 0.252
8 | CGATATAC | 0.113
9 | CACCGTGA | -0.113
10 | CATTCGCA | -0.0034
11 | TGCGCTAA | 0.0259
12 | CTTGCAAA | 0.232
13 | CTCATCAC | -0.0539
14 | TAATAACA | 0.00017
15 | AGCAGTGA | 0.234
16 | ACAAAACC | 0.246
17 | CCCGCGCG | 0.178
18 | CCCAGACG | -0.0304
19 | AATCGGAG | 0.105
20 | AGGGGCAT | 0.00378
21 | GAGTCAGC | -0.151
22 | AAGGGACC | 0.424
23 | GAGGGATA | -0.145
24 | AGTCAGGA | 0.0134

Row | Sequence | PBM E-score
25 | AGCCTGTA | -0.126
26 | CTATTCGC | 0.0444
27 | GCAGGGTA | 0.164
28 | TAACCCAA | -0.00379
29 | ACAGCTGC | -0.0727
30 | CTCACGCA | 0.353
31 | CGGGTCCC | -0.125
32 | CACCTATA | -0.032
33 | CGCCCGAG | 0.117
34 | ATCGTGCA | 0.0864
35 | CAATACAG | 0.125
36 | AAGGTAGG | 0.00624
37 | GTATCGAC | 0.123
38 | AACTCGGC | 0.245
39 | ACGGAACA | 0.0339
40 | CGCAGAAA | 0.0592
41 | GTATGCGA | 0.136
42 | ACTCATTC | 0.117
43 | CGAGTTAA | 0.264
44 | CAAATGCA | -0.0764
45 | CCCAATAG | 0.00098
46 | AAAGCGCA | 0.012
47 | CCTTAGAA | -0.0241
48 | AGCTCTGG | -0.136

Row | Sequence | PBM E-score
49 | GAGTAATA | 0.232
50 | CCACGGAA | 0.00928
51 | CAAGAGAG | -0.0197
52 | ATATCTCA | 0.238
53 | ACGACGTA | -0.166
54 | CAGGGGTA | 0.166
55 | CCCCTGAG | 0.176
56 | AAGAGAAA | 0.0319
57 | AACAGGGG | 0.105
58 | GGTATTTA | 0.0832
59 | GAATAATC | 0.185
60 | AAGCCACA | -0.101
61 | GGTGAATA | 0.104
62 | ATATCATA | 0.174
63 | AACCGCGG | 0.182
64 | GTATAAAC | 0.156
65 | AGTATATG | 0.129
66 | ACACTAGC | -0.00995
67 | ATCAGAAA | -0.042
68 | CTATTTCC | 0.255
69 | GCCCTCAC | -0.177
70 | ATGGCGCC | 0.0356
71 | AGGGTTCC | 0.189
72 | ACGACTAT | 0.0778

Row | Sequence | PBM E-score
73 | CAATTCGA | -0.135
74 | ATGGCCTC | -0.0922
75 | CATGCAAG | 0.088
76 | AGTATGAA | 0.254
77 | CACCCGAC | -0.0642
78 | ATTATTCC | 0.0891
79 | AATTTATC | 0.312
80 | ATGGGGTA | 0.127
81 | AGAGATTA | 0.0613
82 | GGATACAC | -0.0641
83 | CCCCCTGA | -0.00244
84 | ATCGAGCG | 0.229
85 | AACCCGCG | 0.267
86 | AAGTTGGA | 0.134
87 | AAACAAAT | 0.235
88 | AAGGCCTC | -0.0691
89 | GCGTGAGC | 0.142
90 | AACAAAGG | 0.0899
91 | CAACCCTA | 0.0574
92 | AATTGAGA | 0.0993
93 | AGGTCCAC | -0.199
94 | CCCGCGGG | 0.278
95 | ACGATCGA | 0.0838
